The nature of test [1]: ATG_CRE_CIS: Attagene CIS-FACTORIAL HepG2 Assay for human cAMP Responsive Element (CRE) binding protein 3 (AID 2282926). The following applies: HepG2 CRE cis-reporter, Attagene multiplexed mRNA; actives raise or lower the signal. An outline of the steps:
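Assay format: transient reporter transfection of HepG2, 24 h treatment, total RNA isolation with DNase I step. Reporter abundance read by fluorescence after PCR and capillary separation; DMSO-normalised gain or loss fitting.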

The target of test [2] is CCAAT/enhancer-binding protein beta (Homo sapiens) (UniProt P17676). The experiment in a line: ATG_C_EBP_CIS: Attagene CIS-FACTORIAL HepG2 Assay for human CCAAT/Enhancer Binding Protein (C/EBP) beta (AID 2282927). To be noted: HepG2 Attagene cis-factorial transcription factor reporter; actives raise or lower the signal. Summed up:
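Following a 24 h incubation with test chemical, transfected HepG2 cells yielded RNA whose reporter transcripts were quantified by RT-PCR and fluorescent capillary electrophoresis, with DMSO serving as baseline for bidirectional fitting.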

The nature of test [3]: ATG_CMV_CIS: Attagene CIS-FACTORIAL HepG2 Assay for human CMV (Internal Marker) (AID 2282928).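 Also: endpoint acts as a background internal control marker rather than a target.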 To be noted: HepG2 CMV promoter reporter, transcription factor profiling; actives raise or lower the signal. An outline of the steps:
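Bidirectional fits against DMSO are applied to reporter mRNA, read by RT-PCR with capillary electrophoresis, from HepG2 cells exposed 24 h. The endpoint serves as an internal CMV background marker within the cis-factorial reporter panel.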

The nature of test [4]: APR_HepG2_MitoMembPot_72hr: Apredica 72-hour HepG2 Assay for Mitochondrial Membrane Potential (AID 2282917). The following applies: imaging, actives raise or lower the signal. An outline of the steps:
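HepG2 cells exposed 72 h to compounds at 0.39–200 uM (0.5% v/v DMSO, duplicates); MitoTracker Red CMXRos 250 nM loaded 30 min before 3.7% formaldehyde fixation, imaged by HCS fluorescence. Bidirectional fit versus DMSO.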

The nature of test [5]: APR_HepG2_MicrotubuleCSK_72hr: Apredica 72-hour HepG2 Assay for Microtubule CSK Stabilty (AID 2282919). The following applies: HepG2 microtubule cytoskeleton, high-content imaging, actives raise or lower the signal. Summed up:
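Ten-point dosing (0.39–200 uM, 0.5% DMSO) of HepG2 for 72 hr, with taxol as the cytoskeletal positive control. The cells were formaldehyde-fixed and then stained with alpha-tubulin/Cy5 and Hoechst. Imaging at 20x used a −2 um Z offset for tubulin.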

The nature of test [6]: APR_HepG2_P-H2AX_24hr: Apredica 24-hour HepG2 Assay for H2AX Phosphorylation (AID 2282920). To be noted: high-content imaging, actives raise or lower the signal. Summed up:
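HepG2, 24 hr, cpd 0.39–200 uM (10 conc, duplicate), DMSO 0.5% v/v final. Fix 3.7% formaldehyde, Triton X-100 permeabilize, anti-phospho-H2A.x 1:200 + Hoechst 2 ug/mL. Imaged, bidirectional fit vs DMSO.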

Test [7] is described as follows: APR_HepG2_StressKinase_72hr: Apredica 72-hour HepG2 Assay for Stress Kinase (AID 2282921). The following applies: HepG2 stress kinase (phospho-c-Jun) imaging, actives raise or lower the signal. An outline of the steps: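 After a 72 h compound treatment spanning 0.39 to 200 uM, formaldehyde-fixed cells are labelled for phosphorylated c-Jun and nuclei, imaged by automated fluorescence microscopy, and activity is fitted in both directions relative to DMSO controls.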

A short description of test [8]: APR_HepG2_StressKinase_24hr: Apredica 24-hour HepG2 Assay for Stress Kinase (AID 2282922). The following applies: HepG2 stress kinase (phospho-c-Jun) imaging, actives raise or lower the signal. An outline of the steps: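 After 24 hr compound treatment (up to 200 uM, final DMSO 0.5% v/v), HepG2 cells are fixed and multiplex-labeled; phospho-c-Jun intensity is captured by high-content fluorescence imaging and analyzed relative to DMSO.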

The nature of test [9]: APR_HepG2_MitoMass_72hr: Apredica 72-hour HepG2 Assay for Mitochondrial Mass (AID 2282924).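 Also: MitoTracker Red CMXRos stain intensity per cell imaged as mitochondrial mass.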 The following applies: high-content imaging, actives raise or lower the signal. An outline of the steps:
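Steps: treat HepG2 72 hr (0.39–200 uM, duplicate wells); load MitoTracker Red CMXRos, 250 nM, 30 min; fix with 3.7% formaldehyde, permeabilise with 0.5% Triton X-100; capture images, nuclei via Hoechst 33342; fit bidirectionally against DMSO.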

The nature of test [10]: APR_HepG2_p53Act_72hr: Apredica 72-hour HepG2 Assay for p53 Activation (AID 2282923).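 Also: average cellular p53 protein immunofluorescence intensity in HepG2 cells.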 To be noted: high-content imaging, actives raise or lower the signal. The protocol: APR_HepG2_72hr is a cell-based, multiplexed-readout assay that uses HepG2, a human liver cell line, with measurements taken at 72 hours after chemical dosing in a 384-well plate.APR_HepG2_p53Act_72hr is one of 10 assay component(s) measured or calculated from the APR_HepG2_72hr assay. It is designed to make measurements of […], a form of viability reporter, as detected with fluorescence intensity signals by HCS Fluorescent Imaging technology.Data from the assay component APR_HepG2_p53Act_72hr was analyzed into 1 assay endpoint. This assay endpoint, APR_HepG2_p53Act_72hr, was analyzed with bidirectional fitting relative to DMSO as the negative control and baseline of activity. Using a type of viability reporter, measures of protein for gain or loss-of-signal activity can be used to understand the signaling at the pathway-level as they relate to the gene TP53. Furthermore, this assay endpoint can be referred to as a primary readout, because this assay has produced multiple assay endpoints where this one serves a signaling function. To generalize the intended target to other relatable targets, this assay endpoint is annotated to the dna binding intended target family, where the subfamily is tumor suppressor. […]

A structure can be active in one record and inactive in another. Activity calls are given as the source filed them. The calls were made as follows: active = hit-call score of the fitted dose curve at least 0.9, where 1 is the maximum; inactive = score below 0.9.

Experimental findings from PubChem BioAssay (EPA / NIEHS) are described below.

Chain of CCAAT/enhancer-binding protein beta (Homo sapiens) (P17676 whole entry, looked up): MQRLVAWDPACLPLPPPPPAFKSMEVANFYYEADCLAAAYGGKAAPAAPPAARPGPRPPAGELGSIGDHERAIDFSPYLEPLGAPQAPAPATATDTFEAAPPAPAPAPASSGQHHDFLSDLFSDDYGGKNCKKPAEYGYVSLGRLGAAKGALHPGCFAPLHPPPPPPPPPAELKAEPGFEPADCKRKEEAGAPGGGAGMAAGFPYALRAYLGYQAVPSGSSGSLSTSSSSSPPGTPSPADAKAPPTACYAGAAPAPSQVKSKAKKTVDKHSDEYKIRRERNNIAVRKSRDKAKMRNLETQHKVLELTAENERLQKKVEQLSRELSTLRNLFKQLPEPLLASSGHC

Broadly, the AC50 is the concentration giving half of the maximal activity seen. For `ClCc1ccccc1CCl`, the concentration at half-maximal activity (AC50) is 9.56 µM (active) in test [1] and 56 µM (active) in [3]. For the same compound, the outcome in test [2] was inactive.
In the case of `O=[N+]([O-])c1ccc(Nc2ccccc2)cc1`, the compound was called inactive in [1], in test [2] and in test [3].
For the compound `O=C(N[C@H]1CN2CCC1CC2)c1ccc2c(c1)OCCO2`, the compound was called inactive in [4], in [5], in [6], in [7], in test [8] and in [9]. The result in [1], in [2] and in test [3] was inactive.
For `Nc1ccc(N)cc1`, the results for the AC50 in test [1] and in test [3] were 11.7 µM (active) and 24.3 µM (active), respectively. The compound was classed as inactive in test [1], in test [2] and in test [3].
For the compound `CCCCOP(=O)(CCCC)OCCCC`, the compound was called inactive in test [1], in [2] and in [3].
As to `CC(C)O.CC(C)O.OCCN(CCO)CCO.OCCN(CCO)CCO.[Ti]`, the call in [4], in test [5], in [6], in [7], in test [8] and in test [9] was inactive. The outcome in [1] and in test [3] was inactive.
Consider `N#Cc1ccncc1`, for which the result in test [1], in test [2] and in test [3] was inactive.
Regarding `CCOCn1c(-c2ccc(Cl)cc2)c(C#N)c(Br)c1C(F)(F)F`, the AC50 in [1] is 1.2 µM (active). Besides, the result in test [2] and in test [3] was inactive.
For the compound `Cc1cc(-c2cc(C)c(N)c(C)c2)cc(C)c1N`, the call in [1] and in test [2] was inactive. In addition, the half-maximal activity concentration (AC50) in test [3] is 37.8 µM (active).
For `COc1ccc([N+](=O)[O-])cc1O`, the compound was classed as inactive in test [1], in test [2] and in test [3].
As for `CCCCOC(C)=O`, the result in test [1], in test [2] and in test [3] was inactive.
For `Oc1c(Cl)cc(Cl)cc1Cl`, the compound was classed as inactive in test [4], in [6], in test [7], in test [8], in test [10] and in test [9]. Further, the result in test [2] and in test [3] was inactive.
For the compound `Clc1cccc(Cl)c1Cl`, the compound was called inactive in [4], in test [5], in [6], in [7], in test [8] and in test [9]. In addition, the result in test [1], in test [2] and in test [3] was inactive.
Take `Brc1ccc(Oc2c(Br)cc(Br)cc2Br)c(Br)c1`: the compound was called inactive in test [1], in [2] and in test [3].
